# Bioassay records from PubChem.
# PglD inh: inhibitors of Campylobacter jejuni PglD acetyltransferase; actives 0.098% (n = 360,000); purified PglD enzyme, DTNB colorimetric CoA detection; inhibition, % at 12.5 µM; in the data active = inhibition above about 16%, passing the limit was not always enough; inconclusive = no clear call, values can overlap the other calls
# Glyco luc inh: blocks N-linked glycosylation in D54 reporter cells | reporter increase, % at 12.5 µM | AID 588692 | actives 0.23% (n = 360,000) | D54 ERlucT glycosylation luciferase reporter, 24 h; percent of 100 nM tunicamycin response;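 active = mean luciferase reporter signal, scaled so untreated is 0 and the glycosylation-blocking control 100, at or above a set limit in every replicate; inconclusive = mean reaches the limit but not every replicate does; inactive = mean below the limit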;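 also: luciferase carries N-glycosylation sites so blocking glycosylation raises the light; 0% = median of neutral control wells and 100% = median of 100 nM tunicamycin wells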
# DENV2 CPE rescue: DENV2-induced cell death inhibition; CPE inhibition, % at 9.99 µM; actives 1.7% (n = 350,000); DENV2-infected cells, cytopathic effect rescue, plate reader; AID 651640; in the data active = CPE inhibition above about 20%, passing the limit was not always enough; inconclusive = no clear call, values can overlap the other calls; tested in BHK-21 cells;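 also: 0% = median of neutral control wells and 100% = median of positive control wells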
# Rtt109 Vps75: blocks Candida albicans Rtt109/Vps75 acetyltransferase activity | Q5AAJ8 | purified Rtt109/Vps75, ThioGlo CoA-SH fluorescence, 4 h | inhibition, % at 34.9 µM | actives 0.16% (n = 330,000) | AID 540336;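 active = inhibition of at least 50% in every replicate; inconclusive = best replicate reaches 50% inhibition but some replicates fall short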
# Target sequence (Q5AAJ8 whole entry, looked up): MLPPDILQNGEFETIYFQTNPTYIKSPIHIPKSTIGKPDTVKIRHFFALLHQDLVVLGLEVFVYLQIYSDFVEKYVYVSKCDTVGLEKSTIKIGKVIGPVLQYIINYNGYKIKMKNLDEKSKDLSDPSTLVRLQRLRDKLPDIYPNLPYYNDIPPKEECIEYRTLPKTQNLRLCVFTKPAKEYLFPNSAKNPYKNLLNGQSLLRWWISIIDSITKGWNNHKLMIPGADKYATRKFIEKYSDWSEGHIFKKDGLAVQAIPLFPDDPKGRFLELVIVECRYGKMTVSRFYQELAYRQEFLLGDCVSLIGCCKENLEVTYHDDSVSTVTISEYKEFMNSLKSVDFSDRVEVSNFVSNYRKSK
# * marks the source's active call; other numbers are inactive results; u = inconclusive; x = not tested or not shown; ! = a repeat was not active. Shown is part of a subset that was picked to be rich in hits.
SMILES,PglD inh,Glyco luc inh,DENV2 CPE rescue,Rtt109 Vps75
O=C(NCc1ccccc1)/C(=C\c1cccc([N+](=O)[O-])c1)NC(=O)c1ccco1,-2,-1,46*,x
CCOC(=O)[C@@H]1[C@H]2COc3ccc(Br)cc3[C@@H]2N2C(=O)N(c3ccc(C)cc3)C(=O)[C@]12C,-1,-1,51*,-5
C[C@H](NC(=O)[C@H]1N[C@H]2c3ccc(-c4cccnc4)c(=O)n3C[C@H]2[C@@H]1CO)c1ccccc1,3,x,117*,x
COc1ccc(NC(=O)Nc2ccc3c(c2)C(=O)N([C@H](C)CO)C[C@H](C)[C@H](CN(C)C(=O)C2CCCCC2)OCCCC[C@@H](C)O3)cc1,3,x,3,x
C[C@@H]1CN([C@H](C)CO)C(=O)Cc2cc(NC(=O)Nc3ccc(C(F)(F)F)cc3)ccc2O[C@H]1CN(C)Cc1ccc(C(=O)O)cc1,0,x,24*,x
CO[C@H]1CN(C)C(=O)c2ccc(NC(=O)CC(F)(F)F)cc2OC[C@H](C)N(C(=O)C2CCOCC2)C[C@H]1C,x,x,24*,x
C[C@H]1CN([C@@H](C)CO)C(=O)Cc2cc(NC(=O)Nc3ccc(C(F)(F)F)cc3)ccc2O[C@@H]1CN(C)S(=O)(=O)c1cn(C)cn1,1,x,0,x
C[C@H](CO)N1C[C@H](C)[C@@H](CN(C)Cc2ccccc2)Oc2c(NS(C)(=O)=O)cccc2C1=O,0,x,39*!,x
Cc1cc(C(=O)Nc2ccncc2)c(C)o1,2,3,-7,51*
COCC(=O)Nc1ccc2c(c1)C(=O)N(C)C[C@@H](OC)[C@H](C)CN(C(C)=O)[C@@H](C)CO2,-1,x,32*,x
COc1ccc(CN(C)C[C@@H]2OCCCC[C@H](C)Oc3ccc(NC(=O)Nc4cccc5ccccc45)cc3C(=O)N([C@H](C)CO)C[C@H]2C)cc1,2,x,-6,x
C[C@@H]1CN([C@@H](C)CO)C(=O)c2cc(NC(=O)CCC(F)(F)F)ccc2O[C@@H]1CN(C)CC1CCCCC1,-2,x,22*,x
Cc1ccc2nc(/C(C#N)=C/c3cn[nH]c3-c3ccc(F)cc3)[nH]c2c1,x,32*,x,-10
CCN1CCN(Cc2ccc(NC(=O)c3cc(NC(=O)c4cc(C)on4)cc(OC)c3)cc2C(F)(F)F)CC1,-2,-2,-9,20
N#C[C@@H]1[C@@H](c2ccccc2-c2ccccc2F)[C@H](CO)N1C(=O)C1CC1,x,x,-10,x
C[C@H]1CCCCO[C@H](CN(C)C(=O)Nc2ccccc2)[C@@H](C)CN([C@@H](C)CO)C(=O)c2cc(NC(=O)C3CCCCC3)ccc2O1,6,x,-8,x
CC(C)NC(=O)N(C)C[C@@H]1Oc2cc(C3=CCCC3)ccc2S(=O)(=O)N([C@H](C)CO)C[C@@H]1C,7,x,47*,x
CO[C@@H]1CN(C)C(=O)c2ccc(NS(=O)(=O)c3cn(C)cn3)cc2OC[C@@H](C)N(Cc2cccc(C(F)(F)F)c2)C[C@H]1C,1,x,6,x
O=C(C[C@H]1CC[C@H]2[C@@H](COC[C@H](O)CN2C(=O)Nc2ccccc2)O1)NC1Cc2ccccc2C1,0,x,-5,x
O=c1oc2ccc(Cl)cc2cc1-c1ccccc1,x,0,x,-2
Cc1ccc(O)c(CNCCNCc2cc(C)ccc2O)c1,0,-10,1,-2
CC(=O)N(C)C[C@@H]1Oc2cc(Br)ccc2S(=O)(=O)N([C@H](C)CO)C[C@@H]1C,-2,x,36*!,x
COc1ccc(OC)c2sc(N(CCCN(C)C)C(=O)CCS(=O)(=O)c3ccccc3)nc12,-1,-12,7,83*
COc1ccc(C[C@H]2CN3C(=NC[C@@H]3C(C)C)N2C[C@H](C)NC(=O)c2ccc(C)c(Br)c2)cc1,0,-6,-16,24
Cc1noc(C)c1NC(=O)N(C)C[C@H]1Oc2ccc(NC(=O)Cc3ccccc3)cc2CC(=O)N([C@@H](C)CO)C[C@H]1C,-2,x,54*,x
SMILES,PglD inh,Glyco luc inh,DENV2 CPE rescue,Rtt109 Vps75
N#C[C@H]1[C@@H](c2ccc(-c3ccccc3F)cc2)[C@H](CO)N1C(=O)C1CC1,0,x,-2,x
O=C(C[C@H]1C=C[C@H](NC(=O)Cc2ccccn2)[C@@H](CO)O1)NCCc1ccncc1,1,x,23*,x
CC(C)Cc1nc(N2CCN(C(=O)c3ccccc3)CC2)c(C#N)c2c1CCC2,2,-2,x,9
CCCNC(=O)N[C@H]1CC[C@H](CCn2cc(C3CCCCC3)nn2)O[C@@H]1CO,-2,x,-6,x
C[C@@H]1CN([C@@H](C)CO)C(=O)c2cc(C#Cc3cccc(F)c3)cnc2O[C@H]1CN(C)CC1CCCC1,2,x,9,x
CC(C)NC(=O)NCC[C@H]1CC[C@@H](NC(=O)c2ccc(F)cc2)[C@@H](CO)O1,-1,x,3,x
COC(=O)[C@H]1CN(C(=O)c2ccccc2)C(=O)N1,-3,5,25*,-5
O=C(O)C[C@H]1C[C@H]2c3cc(NC(=O)c4ccc5c(c4)OCO5)ccc3O[C@H]2[C@H](CO)O1,0,x,9,x
COCC#Cc1ccc([C@@H]2[C@H]3CN(C(=O)C4CC4)CC(=O)N3[C@H]2CO)cc1,x,x,0,x
O=C(CNC(=O)N1CC(=O)Nc2ccccc21)NCc1ccc(F)cc1,-4,6,113*,x
COc1ccc(S(=O)(=O)Nc2ccc3c(c2)C(=O)N([C@H](C)CO)C[C@@H](C)[C@@H](CN(C)Cc2ccc(C(=O)O)cc2)OCCCC[C@@H](C)O3)cc1,-1,x,-8,x
C[C@@H]1CCCCO[C@H](CN(C)Cc2ccc(Cl)c(Cl)c2)[C@@H](C)CN([C@@H](C)CO)C(=O)c2cc(NS(=O)(=O)c3ccc(F)cc3)ccc2O1,x,x,31*,x
Cc1noc(C)c1S(=O)(=O)Nc1cccc2c1O[C@H](CN(C)C(=O)NC(C)C)[C@H](C)CN([C@@H](C)CO)C2=O,-5,x,88*,x
CC(=O)N1c2ccc(S(=O)(=O)NCCC(=O)N3CCCC(C)C3)cc2CC1C (stereo not drawn),0,3,35*,5
Cc1noc(C)c1NC(=O)Nc1ccc2c(c1)C(=O)N(C)[C@@H]1CC[C@H](CC(=O)NCc3ccc(Cl)cc3)O[C@H]1CO2,-1,x,15,x
O=C(NCc1ccccc1)c1ccccc1,-3,1,20*,2
O=C(Nc1cccc(F)c1)N1CC(=O)N2[C@H](CO)[C@H](c3ccc(C#Cc4cccnc4)cc3)[C@H]2C1,x,x,0,x
CC(=O)NC[C@H]1[C@H](c2ccc(-c3ccccc3F)cc2)[C@H](CO)N1C(=O)C1CC1,20,x,53*,x
C[C@H](CO)N1C[C@H](C)[C@H](CN(C)Cc2ccc(Cl)c(Cl)c2)Oc2c(NS(=O)(=O)c3ccccc3)cccc2C1=O,2,x,-9,x
C[C@@H]1CN([C@H](C)CO)C(=O)c2cc(NC(=O)Nc3cccc4ccccc34)ccc2O[C@@H](C)CCCCO[C@@H]1CN(C)Cc1ccc(C(F)(F)F)cc1,2,x,72*,x
O=C(Nc1nnc([C@H]2C[C@H](O)[C@@H](CO)O2)s1)c1ccccc1F,x,1,29*,x
